PubChem BioAssay (Tox21)
Records with an inconclusive call do not appear. Calls of active or inactive are those of the source. Unless noted, the call rests on the fitted dose curve.

Tests used:
[1] = Nuclear factor erythroid 2-related factor 2/antioxidant responsive element (Nrf2/ARE) small molecule agonists: qHTS cell viability counter screen in human keratinocytes (AID 1919968; active means well fitted curve in the direction sought with a large enough effect in the repeat runs; an effect the other way counts as inactive or inconclusive; further: nearly all actives have a fitted effect of over 55% in size; further: potency means the concentration at half of the fitted maximal effect)
Procedure, shortened: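 HaCaT ARE reporter line, 1,500 cells/well; 5 h settle, 37 C/5% CO2; cpd in DMSO pinned; 23 h exposure; CellTiter-Fluor, 1 h; fluorescence.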

[2] = Nuclear factor erythroid 2-related factor 2/antioxidant responsive element (Nrf2/ARE) small molecule agonists: luciferase reporter gene qHTS assay in human keratinocytes (AID 1919969); further: nearly all actives have a fitted effect of over 35% in size; further: potency means the concentration at half of the fitted maximal effect
[3] = target: Gonadotropin-releasing hormone receptor (Homo sapiens) (UniProt P30968); test: Human gonadotropin-releasing hormone receptor (GnRHR) small molecule agonists, calcium flux assay in GnRHR-HEK293 cells (AID 1920063); further: nearly all actives have a fitted effect of over 35% in size
Gonadotropin-releasing hormone receptor (Homo sapiens), sequence (P30968 whole entry, looked up): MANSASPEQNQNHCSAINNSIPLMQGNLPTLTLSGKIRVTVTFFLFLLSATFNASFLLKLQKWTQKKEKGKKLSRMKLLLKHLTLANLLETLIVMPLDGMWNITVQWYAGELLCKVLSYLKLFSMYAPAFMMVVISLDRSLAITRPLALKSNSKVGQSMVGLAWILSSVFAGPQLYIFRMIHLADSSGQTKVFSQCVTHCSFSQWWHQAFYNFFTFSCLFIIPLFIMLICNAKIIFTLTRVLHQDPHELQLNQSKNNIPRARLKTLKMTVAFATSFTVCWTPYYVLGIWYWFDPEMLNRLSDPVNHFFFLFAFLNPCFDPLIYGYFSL
Procedure, shortened: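 GnRHR-HEK293, 1500 cells/well, 18 h 37 C/5% CO2; Ca dye 1 h 37 C; cpd pinned (DMSO), agonist mode; kinetic FL 480/540, 3 min, 1 s reads; 15 conc, n=3.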

[4] = target: KiSS-1 receptor (Homo sapiens) (UniProt Q969F8); test: Human kisspeptin (KISS1R) small molecule agonists, calcium flux assay in KISS1R-HEK293 cells (AID 1920064; active means well fitted curve in the direction sought with a large enough effect in the repeat runs; an effect the other way counts as inactive or inconclusive)
KiSS-1 receptor (Homo sapiens), sequence (Q969F8 whole entry, looked up): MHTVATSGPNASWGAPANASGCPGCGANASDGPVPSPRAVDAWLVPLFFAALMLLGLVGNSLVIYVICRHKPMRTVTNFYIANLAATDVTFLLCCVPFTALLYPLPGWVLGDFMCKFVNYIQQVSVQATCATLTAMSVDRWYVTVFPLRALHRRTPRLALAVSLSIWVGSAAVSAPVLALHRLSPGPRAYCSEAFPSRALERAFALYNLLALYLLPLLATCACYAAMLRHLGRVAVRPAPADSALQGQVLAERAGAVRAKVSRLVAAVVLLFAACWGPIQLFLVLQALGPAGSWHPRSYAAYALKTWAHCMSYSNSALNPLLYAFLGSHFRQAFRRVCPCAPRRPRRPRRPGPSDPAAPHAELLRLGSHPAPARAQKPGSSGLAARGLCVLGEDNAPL
Procedure, shortened: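 Stable human KISS1R HEK293 line; 18 h plating, 37 C/5% CO2; calcium dye 1 h 37 C; compound pin transfer; kinetic fluorescence Ex/Em 480/540, 3 min.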

[5] = G protein-coupled receptor (GPCR) small molecule agonists, calcium flux assay: HEK293 wild type cell line counter screen (AID 1920065)
Procedure, shortened: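 Kinetic fluorescence at Ex/Em 480/540, recorded every second over 3 min, served as the read-out after compound addition. Each compound was tested at 15 concentrations in triplicate on cells pre-loaded with calcium dye for 1 h.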

[6] = p53 small molecule agonists, cell-based qHTS assay with human liver microsomes (AID 1963577)
Procedure, shortened: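 p53RE-bla cells, 4,000/well, compound added after 5 h, with human liver microsomes 0.5 mg/mL and NADPH 0.5 mg/mL final; 16 h at 37 C, then LiveBLAzer 2 h RT, fluorescence.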

[7] = p53 small molecule agonists, cell-based qHTS assay with rat liver microsomes (AID 1963578)
Procedure, shortened: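 p53RE-bla cells, 4,000/well, pre-incubated 5 h, then given compounds plus rat liver microsomes (0.5 mg/mL final) and NADPH (0.5 mg/mL final). Incubation 16 h at 37 C; beta-lactamase reporter read by LiveBLAzer fluorescence after 2 h at room temperature.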

[8] = p53 small molecule agonists, cell-based qHTS assay with human liver microsomes: qHTS cell viability counter screen (AID 1963579); further: nearly all actives have a fitted effect of over 45% in size
Procedure, shortened: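 p53RE-bla cells, 4,000/well, dosed 5 hours after plating, with human liver microsomes (0.5 mg/mL final) plus NADPH (0.5 mg/mL final), 16 hours at 37 C. Viability read as CellTiter-Glo luminescence after 30 min at room temperature.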

[9] = p53 small molecule agonists, cell-based qHTS assay with rat liver microsomes: qHTS cell viability counter screen (AID 1963580); further: nearly all actives have a fitted effect of over 45% in size
Procedure, shortened: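 p53RE-bla HCT-116 cells (4,000/well) rested 5 h at 37 C, then given Tox21 compounds in DMSO with rat liver microsomes (0.5 mg/mL final) plus NADPH (0.5 mg/mL final) for 16 h at 37 C. Viability read by CellTiter-Glo luminescence after 30 min at room temperature.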

[10] = p53 small molecule agonists, cell-based qHTS assay (AID 1963582; active means well fitted activation curve with a large enough effect in the signal ratio in the repeat runs, not every such curve was filed as active; the % refers to the signal ratio)
Procedure, shortened: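 Reporter line: p53RE-bla. Pre-incubation 5 h, 37 C, 5% CO2; compound (DMSO, pin tool) 16 h, 37 C; B/G FRET substrate 2 h RT; fluorescence intensity read.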

[11] = target: Muscarinic acetylcholine receptor M1 (Homo sapiens) (UniProt P11229); test: Cholinergic receptor muscarinic 1 (CHRM1) small molecule antagonists, cell-based qHTS assay (AID 1963588); further: nearly all actives have a fitted effect of over 40% in size
Muscarinic acetylcholine receptor M1 (Homo sapiens), sequence (P11229 whole entry, looked up): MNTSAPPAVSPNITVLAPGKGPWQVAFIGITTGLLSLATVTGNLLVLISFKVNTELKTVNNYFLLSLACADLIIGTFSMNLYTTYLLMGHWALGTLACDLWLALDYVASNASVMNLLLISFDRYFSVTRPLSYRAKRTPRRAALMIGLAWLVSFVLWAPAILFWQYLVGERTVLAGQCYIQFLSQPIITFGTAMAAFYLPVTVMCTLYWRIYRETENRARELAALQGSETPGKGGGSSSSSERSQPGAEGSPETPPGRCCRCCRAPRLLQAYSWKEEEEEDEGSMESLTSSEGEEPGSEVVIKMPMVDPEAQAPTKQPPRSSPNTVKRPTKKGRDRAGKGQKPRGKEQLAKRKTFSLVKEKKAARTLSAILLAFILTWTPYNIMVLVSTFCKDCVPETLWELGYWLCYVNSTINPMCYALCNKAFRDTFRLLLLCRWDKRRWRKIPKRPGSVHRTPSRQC
Procedure, shortened: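 CHRM1-CHO calcium-flux assay, antagonist mode. Cells were seeded 18 h, dye-loaded 1 h at 37 C and given compound for 5 min at RT, then acetylcholine was added at 50nM. FDSS fluorescence was read 3 min; 15 concentrations, three runs.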

[12] = target: Muscarinic acetylcholine receptor M1 (Homo sapiens) (UniProt P11229); test: Cholinergic receptor muscarinic 1 (CHRM1) small molecule agonists, cell-based qHTS assay (AID 1963589); further: nearly all actives have a fitted effect of over 35% in size
Procedure, shortened: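 Human M1 in stable CHO line; 18 h plating, 1 h dye load 37 C; cpd added (agonist mode); Ca2+ fluorescence kinetic read, 1 s intervals; 15 conc, 3 runs.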

[13] = cAMP Responsive Elements (CRE) small molecule agonists, cell-based qHTS assay (AID 1963590)
Procedure, shortened: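 HEK 293T CRE-bla, 2,000 cells/well, 18 h preincubation 37 C/5% CO2; cpds (DMSO) pinned, 3 h; LiveBLAzer B/G FRET substrate, 2 h RT.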

[14] = cAMP Responsive Elements (CRE) small molecule antagonists, cell-based qHTS assay (AID 1963591; active means well fitted inhibition curve with a large enough effect in the signal ratio in the repeat runs, not every such curve was filed as active; the % refers to the signal ratio)
Procedure, shortened: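 Beta-lactamase reporter read by FRET substrate (LiveBLAzer B/G) after 2 h at room temperature. CRE-bla HEK293T cells had received compound plus 0.25 uM (final) NKH477 for 3 h at 37 °C.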

[15] = target: 5-hydroxytryptamine receptor 2A (Homo sapiens) (UniProt P28223); test: 5-hydroxytryptamine receptor 2A (HTR2A) small molecule antagonists, cell-based qHTS assay (AID 1963586); further: nearly all actives have a fitted effect of over 45% in size
5-hydroxytryptamine receptor 2A (Homo sapiens), sequence (P28223 whole entry, looked up): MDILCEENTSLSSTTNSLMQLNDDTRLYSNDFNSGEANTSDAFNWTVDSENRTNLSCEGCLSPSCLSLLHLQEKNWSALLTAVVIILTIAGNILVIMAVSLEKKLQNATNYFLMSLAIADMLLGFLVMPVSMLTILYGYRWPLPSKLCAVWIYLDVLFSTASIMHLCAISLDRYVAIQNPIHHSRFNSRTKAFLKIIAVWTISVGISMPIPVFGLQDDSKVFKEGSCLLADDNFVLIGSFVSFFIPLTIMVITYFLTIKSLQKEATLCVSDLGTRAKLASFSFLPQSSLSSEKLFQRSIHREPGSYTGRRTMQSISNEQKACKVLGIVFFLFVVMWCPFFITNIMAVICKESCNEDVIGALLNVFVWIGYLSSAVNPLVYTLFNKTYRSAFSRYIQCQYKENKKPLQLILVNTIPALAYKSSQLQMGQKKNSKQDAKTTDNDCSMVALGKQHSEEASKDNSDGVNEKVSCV
Procedure, shortened: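 Antagonist-mode intracellular calcium assay: DOI (4 nM) added after 5 min compound pre-incubation at room temperature to dye-loaded HTR2A-CHO cells. Fluorescence followed for 3 min, sampled every second.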

[16] = target: 5-hydroxytryptamine receptor 2A (Homo sapiens) (UniProt P28223); test: 5-hydroxytryptamine receptor 2A (HTR2A) small molecule agonists, cell-based qHTS assay (AID 1963587); further: nearly all actives have a fitted effect of over 30% in size; further: potency means the concentration at half of the fitted maximal effect
Procedure, shortened: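 HTR2A-CHO cells, plated 18 h at 37 C/5% CO2, dye-loaded 1 h at 37 C; compounds in DMSO added by pin tool (agonist mode). Intracellular calcium flux read as kinetic fluorescence on FDSS over 2 min at 1 s intervals.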

[17] = target: Beta-2 adrenergic receptor (Homo sapiens) (UniProt P07550); test: Adrenergic beta2 receptor (ADRB2) small molecule antagonists, cell-based qHTS assay (AID 1963592); further: series mostly up to about 92 µM; nearly all actives have a fitted effect of over 50% in size
Beta-2 adrenergic receptor (Homo sapiens), sequence (P07550 whole entry, looked up): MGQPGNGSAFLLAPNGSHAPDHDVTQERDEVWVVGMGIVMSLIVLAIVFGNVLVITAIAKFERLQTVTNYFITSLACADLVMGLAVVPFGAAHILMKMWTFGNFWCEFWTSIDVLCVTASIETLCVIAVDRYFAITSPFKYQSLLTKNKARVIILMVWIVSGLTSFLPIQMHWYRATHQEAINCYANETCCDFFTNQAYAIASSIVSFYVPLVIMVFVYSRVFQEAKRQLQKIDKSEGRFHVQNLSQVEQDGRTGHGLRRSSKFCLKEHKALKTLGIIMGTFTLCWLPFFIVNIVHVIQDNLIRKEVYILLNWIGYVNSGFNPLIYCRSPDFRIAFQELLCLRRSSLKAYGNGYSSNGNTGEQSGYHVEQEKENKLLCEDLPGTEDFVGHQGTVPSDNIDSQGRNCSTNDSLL
Procedure, shortened: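 Cells (CHO, stable ADRB2 overexpression) incubated 18-20hr at 37C; compounds added from DMSO; agonist mix (1nM isoproterenol, 100uM IBMX, 25uM Ro-20-1724) added; 0.5hr RT; d2-cAMP and anti-cAMP-cryptate added; 1hr RT; 665/615 nm read.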

[18] = target: D(2) dopamine receptor (Homo sapiens) (UniProt P14416); test: Dopamine D2 receptor (DRD2) small molecule agonists, cell-based qHTS assay (AID 1963594); further: nearly all actives have a fitted effect of over 35% in size
D(2) dopamine receptor (Homo sapiens), sequence (P14416 whole entry, looked up): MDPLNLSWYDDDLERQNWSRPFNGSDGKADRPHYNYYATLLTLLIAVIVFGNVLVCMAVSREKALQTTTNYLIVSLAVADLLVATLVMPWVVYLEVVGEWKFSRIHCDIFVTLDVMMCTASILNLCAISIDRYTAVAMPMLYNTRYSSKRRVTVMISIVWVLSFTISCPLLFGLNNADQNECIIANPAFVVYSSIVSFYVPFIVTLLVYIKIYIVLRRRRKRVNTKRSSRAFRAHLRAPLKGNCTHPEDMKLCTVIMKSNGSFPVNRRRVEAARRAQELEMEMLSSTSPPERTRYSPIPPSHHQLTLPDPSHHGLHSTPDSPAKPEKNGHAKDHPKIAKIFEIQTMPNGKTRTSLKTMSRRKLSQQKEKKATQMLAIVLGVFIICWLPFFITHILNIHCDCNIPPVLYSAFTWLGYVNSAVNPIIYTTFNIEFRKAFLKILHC
Procedure, shortened: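 HEK293 cells stably expressing DRD2 were cultured 24 h at 37 C, then given Ro20-1724 (0.1 mM final) and compounds for 10 min at room temperature. NKH477 (200nM) was then added for 30 min. cAMP was read by HTRF.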

[19] = target: D(2) dopamine receptor (Homo sapiens) (UniProt P14416); test: Dopamine D2 receptor (DRD2) small molecule antagonists, cell-based qHTS assay (AID 1963595; active means well fitted inhibition curve with a large enough effect in the signal ratio in the repeat runs, with a control signal flat; the % refers to the signal ratio)
Procedure, shortened: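 Cells were plated and grown for 24 h at 37 °C. Ro20-1724 (0.1 mM final) went in first, then compound for 10 min. NKH477 (200 nM) with quinpirole (12 nM) followed for 30 min at RT, then HTRF detection reagents for 1 h.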

[20] = p53 small molecule agonists, cell-based qHTS assay: qHTS cell viability counter screen (AID 1963581); further: nearly all actives have a fitted effect of over 45% in size; further: potency means the concentration at half of the fitted maximal effect
Procedure, shortened: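 HCT-116 p53RE-bla cells, 4,000/well, plated 5 h before compound pin transfer; 16 h at 37 C; bla substrate 2 h RT; then CellTiter-Glo, 30 min RT, luminescence.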
On the % scale 0 is the no-effect control and ±100 the full control effect.

CN(C)CCc1c[nH]c2cccc(O)c12
active: Potency [2] 67.9 µM
inactive: Potency [1] | Potency [3] | Potency [4] | Potency [5] | Potency [6] | Potency [7] | Potency [8] | Potency [9] | Potency [10] | Potency [11] | Potency [12] | Potency [13] | Potency [14]

CC(=O)OCC1=C(C(=O)O)N2C(=O)[C@@H](N)[C@H]2SC1
inactive: activity change, negative = cytotoxicity [1] 3.02% [at 19 µM] | activity, positive = activation [2] -4.57% [at 19 µM] | activity change [3] -1.33% [at 11.8 µM, active compounds read high] | activation [4] -0.221% [at 15.8 µM] | activation [5] 1.18% [at 11.8 µM] | activation [6] 8.26% [at 13.5 µM] | activation [7] 0.252% [at 13.6 µM] | activity change, negative = cytotoxicity [8] -9.53% [at 13.5 µM] | activity change, negative = cytotoxicity [9] 0.524% [at 13.5 µM] | activation [10] 1.4% [at 13.5 µM] | activity, negative = inhibition [15] 10.6% [at 12.7 µM] | activation [16] 1.54% [at 15.9 µM] | activity, negative = inhibition [11] 7.63% [at 12.6 µM] | activation [12] 0.141% [at 15.8 µM] | activation [13] -2.32% [at 19 µM] | activity change, negative = inhibition [14] -7.18% [at 18.9 µM] | activity change, negative = inhibition [17] -0.292% [at 19 µM] | activation [18] 5.76% [at 19 µM] | activity change, negative = inhibition [19] 7.52% [at 18.9 µM]

Nc1n[nH]c(N)n1
active: Potency [2] 27.8 µM
inactive: Potency [1] | Potency [3] | Potency [4] | Potency [5] | Potency [6] | Potency [7] | Potency [8] | Potency [9] | Potency [10] | Potency [15] | Potency [16] | Potency [11] | Potency [12] | Potency [17] | Potency [18] | Potency [19]

CCOC(=O)CBr
inactive: Potency [1] | Potency [2] | Potency [3] | Potency [4] | Potency [5] | Potency [6] | Potency [7] | Potency [8] | Potency [9] | Potency [10] | Potency [15] | Potency [16] | Potency [12] | Potency [13] | Potency [14] | Potency [17] | Potency [18] | Potency [19]

CCC(C)(NC(=O)c1cc(Cl)c(C)c(Cl)c1)C(=O)CCl (centres undefined)
active: Potency [1] 24.5 µM | Potency [2] 1.54 µM | Potency [16] 49.3 µM
inactive: Potency [3] | Potency [4] | Potency [5] | Potency [6] | Potency [7] | Potency [8] | Potency [9] | Potency [20] | Potency [11] | Potency [12] | Potency [17] | Potency [18]

CC(C)CCCCCCCOC(=O)c1ccccc1C(=O)OCCCCCCCC(C)C
inactive: Potency [1] | Potency [2] | Potency [3] | Potency [4] | Potency [5] | Potency [6] | Potency [7] | Potency [8] | Potency [9] | Potency [10] | Potency [15] | Potency [11] | Potency [12] | Potency [13] | Potency [14] | Potency [17] | Potency [18] | Potency [19]

NC(=O)c1ccc(N)nc1
active: Potency [20] 5.76 µM
inactive: Potency [1] | Potency [2] | Potency [3] | Potency [4] | Potency [5] | Potency [6] | Potency [7] | Potency [8] | Potency [9] | Potency [15] | Potency [11] | Potency [12] | Potency [13] | Potency [14] | Potency [17] | Potency [18] | Potency [19]
